# Where “and” joins values, the source holds several entries; their conditions need not be identical. Identical values can stand only once. Records with an inconclusive call do not appear. Where a call stands in place of a potency, no number is given. Calls of active or inactive are those of the source. Calls follow the shape of the dose curve; as a rule, active = well fitted curve in the direction sought with a large enough effect; inconclusive = small, poorly fitted or top-dose-only effect, or another doubt; inactive = no such curve, though single readings can be large; an effect the other way counts as inactive or inconclusive.
# Target: Tyrosine-protein kinase Yes (Homo sapiens) (UniProt P07947)
# Sequence (P07947 whole entry, looked up): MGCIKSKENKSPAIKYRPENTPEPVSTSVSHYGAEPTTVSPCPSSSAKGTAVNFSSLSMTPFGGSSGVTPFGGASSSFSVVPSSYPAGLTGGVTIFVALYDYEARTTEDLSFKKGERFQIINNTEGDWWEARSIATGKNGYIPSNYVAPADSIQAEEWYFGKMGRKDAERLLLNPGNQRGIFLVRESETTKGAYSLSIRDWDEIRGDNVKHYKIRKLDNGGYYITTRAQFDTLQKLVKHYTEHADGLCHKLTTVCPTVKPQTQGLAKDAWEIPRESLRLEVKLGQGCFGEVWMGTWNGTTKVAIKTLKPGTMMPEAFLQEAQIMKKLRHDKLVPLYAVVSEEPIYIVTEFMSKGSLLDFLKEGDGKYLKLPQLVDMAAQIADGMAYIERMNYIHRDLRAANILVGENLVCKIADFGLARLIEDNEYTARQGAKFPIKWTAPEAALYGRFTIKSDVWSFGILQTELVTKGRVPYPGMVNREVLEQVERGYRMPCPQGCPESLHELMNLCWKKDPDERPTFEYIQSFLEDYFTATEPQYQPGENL
# Assay: qHTS for small molecule inhibitors of Yes1 kinase: Primary Screen (AID 686947); also: nearly all actives have a fitted effect of over 60% in size; also: potency is read from the fitted curve at half-maximal effect
# Conditions: Yes1 kinase biochemical qHTS inhibition; series mostly up to 76.9 µM
# In short: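 Yes1 (4 nM) preincubated 20 min with compound, then 60 min room-temperature reaction with 0.1 mM ATP and 0.3 mg/mL poly(E4Y) in pH 7.5 Tris, 10 mM MgCl2. ADP measured by ADP-Glo luminescence, normalised to enzyme/no-enzyme controls.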
row,SMILES,Potency
1,CN(C)c1cc2c(Nc3ccc4nc(Cc5ccccc5)[nH]c4c3)ncnc2cn1,412 nM (active)
2,CCOc1ccc2c(-c3ccnc(Nc4cccc(C(F)(F)F)c4)n3)cnn2n1,inactive
3,Cc1nc(-c2ccccc2)n2nc(NCCCN3CCOCC3)ncc12,32800 nM (active)
4,COC(=O)Nc1nc2ccc(Oc3ccc(NC(=O)Nc4cccc(Cl)c4)cc3)cc2[nH]1,inactive
5,Clc1ccc(CNc2nccc(-c3cnn4ncccc34)n2)cc1,inactive
6,O=C1Nc2ccc(-c3cccnc3)cc2C1=Cc1cc(Br)c(O)c(Br)c1,412 nM (active)
7,CN(C)C(=O)OC1CNC(C#Cc2cc3ncnc(Nc4ccc(OCc5cccc(F)c5)c(Cl)c4)c3s2)C1 (configuration not stated),8.23 µM (active) and 7.33 µM (active)
8,COc1cc2c(cc1Nc1nc(Nc3ccsc3C(N)=O)c3cc[nH]c3n1)N(C(=O)CN(C)C)CCC2,inactive
9,COc1cccc(-n2ncc3c(NN=Cc4ccc(S(C)(=O)=O)cc4)ncnc32)c1,92.3 nM (active)
10,Nc1ccc(C#Cc2cncnc2Nc2ccc(OCc3cccc(F)c3)c(Cl)c2)cc1,inactive
11,CN(C)CCCn1c(-c2nonc2N)nc2cnccc21,inactive
12,N#Cc1c(NC(=O)CN2CCOCC2)sc2c1CCCC2,inactive
13,CCC(=O)Nc1ccc(C)c(-c2ccc(C(=O)NCC3CC3)cc2)c1,inactive

# System: not listed separately
# Assay: qHTS for small molecule inhibitors of Yes1 kinase: Counter Assay (AID 686950);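 also: no kinase present so only ADP-Glo detection of a fixed ADP amount is tested; luminescence from ADP-Glo reporting ADP in a fixed ATP and ADP mixture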
# Conditions: series mostly up to 76.9 µM
# In short: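 Enzyme-free ADP-Glo interference check: compounds were preincubated 20 min in buffer, then an ATP/ADP mix (0.08 mM ATP, 0.02 mM ADP final) was added for 60 min at room temperature before two-step ADP-Glo luminescence detection.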
row,SMILES,outcome
1,CC1=C(C(=O)Nc2ccc3[nH]ncc3c2)C(c2ccc(F)cc2)N=C(c2ccc(C(F)(F)F)nc2)N1 (configuration not stated),inactive
2,CN(C)c1cc2c(Nc3ccc4nc(Cc5ccccc5)[nH]c4c3)ncnc2cn1,inactive
3,Cc1ccc(C(=O)NC2CCC2)cc1-c1ccc(C(=O)NCC2CC2)cc1,inactive
4,COc1ccc2cc(-c3c(-c4ccncc4)nc(-c4ccc(S(C)(=O)=O)cc4C)n3C)ccc2c1,inactive
5,CCCN1CCC=C(c2ccc(Nc3nc(Nc4ccccc4C(N)=O)c4cc[nH]c4n3)c(C)c2)C1,inactive
6,COc1cc2c(cc1Nc1nc(Nc3ccsc3C(N)=O)c3cc[nH]c3n1)N(C(=O)CN(C)C)CCC2(C)C,inactive
7,c1ccc(Nc2ncc(-c3ccccc3)o2)cc1,inactive
8,CCOc1ccc2c(-c3ccnc(Nc4cccc(C(F)(F)F)c4)n3)cnn2n1,inactive
9,Cc1nc(-c2ccccc2)n2nc(NCCCN3CCOCC3)ncc12,inactive
10,COc1ccc(-c2ccc3c(NC(=O)C4CC4)n[nH]c3n2)cc1,inactive
11,COc1cccc(-n2ncc3c(NN=Cc4ccc(C)cc4)ncnc32)c1,inactive
12,CC(=O)NCc1cccc(C#Cc2cncnc2Nc2ccc(OCc3cccc(F)c3)c(Cl)c2)c1,inactive
13,CC(C)c1ccc(Nc2nccc(-c3cnn4ncccc34)n2)cc1,inactive
14,COc1ccccc1-c1cc(C=C2C(=O)Nc3ncc(Br)cc32)cc(Br)c1O,inactive
15,Oc1cccc(-c2nc(-c3ccccc3)[nH]c2-c2ccncc2)c1,inactive
16,CCc1nn2ncccc2c1-c1ccnc(NC2CC2)n1,inactive
17,CNC(=O)c1cccc(C#Cc2cncnc2Nc2ccc(OCc3cccc(F)c3)c(Cl)c2)c1,inactive
18,CNC(=O)c1cncc(C=Cc2ccccc2C)c1,inactive
19,COC(=O)Nc1nc2ccc(Oc3ccc(NC(=O)Nc4cccc(Cl)c4)cc3)cc2[nH]1,inactive
20,Clc1ccc(CNc2nccc(-c3cnn4ncccc34)n2)cc1,inactive

row,SMILES,outcome
1,CS(=O)(=O)CCNCc1nc(-c2ccc3ncnc(Nc4ccc(OCc5cccc(C(F)(F)F)c5)cc4)c3c2)cs1,inactive
2,NC(=O)CCc1ccccc1Oc1nccc(-c2c(-c3ccc(F)cc3)ncn2C2CCNCC2)n1,inactive
3,Cc1cccc(Oc2nccc(-c3c(-c4ccc(F)cc4)ncn3C3CCNCC3)n2)c1C,inactive
4,CS(=O)(=O)c1ccc(Oc2nccc(-c3c(-c4ccc(F)cc4)ncn3C3CCNCC3)n2)cc1,inactive
5,O=C1Nc2ccc(-c3cccnc3)cc2C1=Cc1cc(Br)c(O)c(Br)c1,inactive
6,CN(C)C(=O)OC1CNC(C#Cc2cc3ncnc(Nc4ccc(OCc5cccc(F)c5)c(Cl)c4)c3s2)C1 (configuration not stated),inactive
7,COc1cc2c(cc1Nc1nc(Nc3ccsc3C(N)=O)c3cc[nH]c3n1)N(C(=O)CN(C)C)CCC2,inactive
8,Fc1ccc(-c2c(-c3ccncc3)nc3n2CCS3)cc1,inactive
9,COc1ccccc1C1=C(Nc2ccccc2)C(=O)NC1=O,inactive
10,NS(=O)(=O)c1ccc(N=Nc2c(O)[nH]c3ccc(C(=O)NCCc4cnc[nH]4)cc23)cc1,inactive
11,COc1cccc(-n2ncc3c(NN=Cc4ccc(S(C)(=O)=O)cc4)ncnc32)c1,inactive
12,Cc1ccc(NC(=O)c2ccoc2)cc1-c1ccc(C(=O)NCC2CC2)cc1,inactive
13,CCc1nccc2c1nc(-c1nonc1N)n2CC,inactive
14,Nc1ccc(C#Cc2cncnc2Nc2ccc(OCc3cccc(F)c3)c(Cl)c2)cc1,inactive
15,CN(C)CCCn1c(-c2nonc2N)nc2cnccc21,inactive
16,N#Cc1c(NC(=O)CN2CCOCC2)sc2c1CCCC2,inactive
17,CNC(=O)c1cncc(C=Cc2c(C)cccc2C)c1,inactive
18,COc1ccc(C2=C(N3CCc4ccccc43)C(=O)NC2=O)cc1,inactive
19,CCC(=O)Nc1ccc(C)c(-c2ccc(C(=O)NCC3CC3)cc2)c1,inactive

# — PubChem BioAssay (NCATS)
